# Compound activity from PubChem BioAssay.
# A selection: hits, their analogues and other compounds. The true share with any hit is near 4.3%.
# NR3A LBD binder = modulates the human NR3A ligand-binding domain | 340,000 compounds, 2.5% hits | AID 1259313 | Tm shift relative to glycine control, % at 25 µM | NR3A LBD differential scanning fluorimetry, Tm shift; 0% = protein alone, 100% = glycine-bound protein;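 active means melting temperature shift of at least 10% of the positive control shift, at one fixed dose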
# dFosB activator = activators of mouse delta FosB homodimer; purified delta FosB, TAMRA-CDK5 oligo fluorescence polarization; percent of positive-control signal above neutral wells; activation, % at 25 µM; 340,000 compounds, 0.99% hits; P13346; AID 493131;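 active means mean activation above about 17%, with every replicate also reaching it, limit read from the data, passing the limit was not always enough; inconclusive means only one of the two conditions met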
# Target sequence (P13346 whole entry, looked up): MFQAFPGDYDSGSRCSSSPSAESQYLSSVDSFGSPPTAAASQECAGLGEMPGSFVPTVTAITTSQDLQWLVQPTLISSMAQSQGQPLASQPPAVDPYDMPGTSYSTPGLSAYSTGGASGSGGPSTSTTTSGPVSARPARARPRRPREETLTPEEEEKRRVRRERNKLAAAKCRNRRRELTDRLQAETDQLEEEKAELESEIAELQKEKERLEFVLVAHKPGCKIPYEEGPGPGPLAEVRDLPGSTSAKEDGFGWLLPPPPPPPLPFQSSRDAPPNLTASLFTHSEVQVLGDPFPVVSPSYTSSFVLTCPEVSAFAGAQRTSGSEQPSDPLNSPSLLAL
# CR mimetic SO = lowers age-related superoxide in aged yeast cells; AID 2690; S. cerevisiae aged cells, superoxide DHE fluorescence; hits give low values; superoxide response (% of plate mean), % at 10 µM; 330,000 compounds, 0.18% hits;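 active means superoxide response under a set limit, about three screen SD below normal, cut at about 65% in these data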;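 further: yeast aged for seven days with compound at 30 °C before DHE staining; 100% = average MFI of all compound-treated wells on the plate with controls excluded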
# NALP1 yeast inh = blocks the NALP1 inflammasome reconstituted in yeast | S. cerevisiae NALP1/ASC/caspase-1 growth, X-gal OD620, 72 h | inhibition, % at 10 µM | 280,000 compounds, 0.61% hits; in the data active means inhibition mostly above about 24%, no sharp cut-off; inactive means mostly below about 32%
# UBC13 polyUb = inhibitors of human UBC13 polyubiquitin chain formation | P61088 | inhibition, % at 20 µM | TR-FRET | 330,000 compounds, 0.47% hits; in the data active means inhibition above about 45%, passing the limit was not always enough; inconclusive means no clear call, values can overlap the other calls
# Target sequence (P61088 whole entry, looked up): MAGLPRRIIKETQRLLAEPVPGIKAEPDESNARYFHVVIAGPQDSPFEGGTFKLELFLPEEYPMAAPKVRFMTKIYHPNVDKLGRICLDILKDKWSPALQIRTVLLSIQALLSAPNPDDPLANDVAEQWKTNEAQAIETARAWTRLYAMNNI
# The depositor's hits bear a star; ? = inconclusive; / = no result shown.
SMILES,NR3A LBD binder,dFosB activator,CR mimetic SO,NALP1 yeast inh,UBC13 polyUb
Cc1cc(C(=O)OC(C(=O)Nc2cccc(C(F)(F)F)c2)c2ccccc2)c(C)o1 (stereo unspecified),13*,-3,109,29,-5
O=C(O)CCC(=O)Nc1ccc(-c2csc(Nc3cccc4ccccc34)n2)cc1,0,-6,88,/,-10
O=C(CC(O)(c1ccccc1)c1ccccc1)Nc1ccccn1,1,-13,/,/,/
O=S(=O)(N[C@H]1C[C@@H](NS(=O)(=O)OCC(Cl)(Cl)Cl)C2CCCCC21)OCC(Cl)(Cl)Cl (stereo partly specified),18*,-5,102,-6,/
CCOC(=O)c1cn(Cc2ccc(Cl)cc2Cl)c2cc(C)nn2c1=O,0,-11,106,16,12
Cc1nc2scc(C)n2c(=O)c1S(=O)(=O)NCc1ccc(F)cc1,1,3,81,18,7
OCc1cn(-c2ccccc2)nc1-c1ccc(Br)cc1,34*,-20,82,-16,14
CCSCc1nnc(SCC(=O)Nc2nc(C)cs2)n1C,/,/,98,41*,2
CCOc1ccc(NC(=O)c2cc(C3CC3)nc3c2cnn3C(C)C)cc1OC,-5,-20,74,/,3
O=C(O)c1ccc(N2CCS(=O)(=O)CC2)cc1,-1,-7,91,-10,7
COc1ccc2nc(Nc3ccccc3OC)sc2c1,19*,-2,99,26,9
O=C(CSc1nc(-c2ccc(F)cc2)nc2c1Cc1ccccc1O2)Nc1ccc(C(=O)O)cc1,33*,-35,/,14,/
Cc1nonc1CC(=O)NC1CCCc2c1cnn2-c1ccc(F)cc1F (stereo unspecified),4,-7,94,14,0
COc1ccc(C(=O)c2c(-c3ccc(OC)cc3)oc3ccccc23)cc1,-3,0,93,/,?
CC(C)NS(=O)(=O)c1ccc(OCC(=O)NCc2ccccc2)cc1,11*,-3,99,-13,6
COC(=O)COc1ccc2c(-c3ccc(OC)cc3)cc(=O)oc2c1,0,-18,98,1,8
O=c1[nH]c(-c2ccccc2)cs1,11*,6,116,9,-3
O=C(Nc1cccc(-c2nc3ccccc3s2)c1)c1ccc2c(c1)OCO2,10*,-12,87,13,8
COc1ccc(NC(=O)CSc2nc3scc(C)c3c(=O)[nH]2)cc1,-2,11,90,1,-1
CC(NC(=O)CCC1COc2ccccc2O1)c1ccccc1 (stereo unspecified),1,-4,95,42*,0
O=C(COc1ccccc1)NCc1ccccc1,-2,3,93,5,5
CNC(=O)CSc1cn(CC(=O)N(C(C)C)C(C)C)c2ccccc12,2,4,110,19,-11
O=C(c1ccc(S(=O)(=O)Nc2cccc(C(F)(F)F)c2)cc1)N1CCC1,16*,-3,102,6,2
C#CCOCCOCCOCCNc1nc(N2CCN(C(=O)[C@H](Cc3ccc(O)cc3)n3cc([C@@H](N)CC(C)C)nn3)CC2)nc(N2CCN(C(=O)[C@H](Cc3ccc(O)cc3)n3cc([C@@H](N)CC(C)C)nn3)CC2)n1,/,/,/,20,63*
COc1ccc(C)cc1Nc1nc(-c2c[nH]c3ccccc23)cs1,-7,27*,104,/,-26
SMILES,NR3A LBD binder,dFosB activator,CR mimetic SO,NALP1 yeast inh,UBC13 polyUb
CCCSc1nc2c(cnn2-c2ccccc2)c(=O)[nH]1,-3,-1,101,/,0
CC1CCN(S(=O)(=O)c2ccc(NC(=O)C3CCCCC3C(=O)O)cc2)CC1 (stereo unspecified),11*,0,/,/,/
COc1cc(/C=C(\C#N)C(=O)Nc2ccccn2)ccc1O,-2,-2,123,-38,-43
Cc1cccc(CS(=O)(=O)c2cn(CC(=O)N3CCOCC3)c3ccccc23)c1,-3,-3,100,-3,-2
COc1ccc(Br)cc1CNC(C)c1ccccc1 (stereo unspecified),21*,-8,110,19,12
Nc1ccc2nc(-c3ccc(N)c(Cl)c3)[nH]c2c1,16*,6,95,0,-35
COc1cccc(NC(=O)Nc2ccc(C(C)(C)C)cc2)c1,18*,1,/,-2,-2
CC(NC(=O)c1ccc2nc[nH]c2c1)c1ccccc1 (stereo unspecified),0,-6,103,10,1
Cc1c(C(=O)Nc2nonc2-c2ccc(F)cc2)oc2ccc(F)cc12,6,-6,158,-3,-8
COc1cccc(NC(=O)COc2coc(CN3CCc4ccccc4C3)cc2=O)c1,0,4,89,/,0
NC(=O)c1ccc(NC(=O)Nc2ccc3c(c2)OCO3)cc1,13*,4,103,1,0
CC(=O)Nc1ccc(-c2cn3cc(C)ccc3n2)cc1,20*,-8,102,27,9
C/C(=N\NS(=O)(=O)c1ccccc1)c1cccc(NC(=O)c2cccc(Cl)c2)c1,15*,-3,76,25,4
COc1ccc(S(=O)(=O)N/N=C\c2ccccc2F)cc1,0,-7,104,13,-4
CCc1ccc(CN2CCC(n3nccc3NC(=O)C3CCCC3)CC2)cc1,0,-4,106,26,8
Cc1c(C(=O)N/N=C/c2c(O)ccc3ccccc23)nnn1-c1nonc1N,4,38*,97,14,-4
CC(C)C[C@H]1CN([C@@H](Cc2ccc(O)cc2)CN2CCC[C@@H]2CN2C(=O)C(=O)NC[C@@H]2Cc2ccccc2)C(=O)C(=O)N1CC1CCCCC1,-7,-10,/,/,/
COc1ccc(N2CCN(Cc3nc4c(c(=O)n(C)c(=O)n4C)n3Cc3ccccc3C)CC2)cc1,0,-3,/,/,/
CCCN(CCC)C(=O)C1CCN(c2ccc(S(=O)(=O)N3CCOCC3)cc2[N+](=O)[O-])CC1,-1,-6,96,8,-12
Cc1nn(-c2ccc(F)cc2)c2sc(C(=O)N3CCCCCC3)cc12,-5,-8,101,-8,15
O=C(Nc1ccc2ccccc2n1)c1ccccc1Cl,2,-10,117,10,-5
CCOc1ccc(-n2c(=S)sc3c(=O)n(-c4ccc(F)cc4)c(SCC(=O)O)nc32)cc1,15*,-5,99,3,-10
CCCc1nn(C)c2c(=O)[nH]c(-c3cc(S(=O)(=O)N(CCO)CCO)ccc3OCC)nc12,-1,-16,66,30*,3
CC(=O)OC1CCC2(C)C3CCC4(C)C(C(C)=O)CCC4C3CC3OC32C1 (stereo unspecified),-7,1,/,/,/
CC1CC(C)CN(S(=O)(=O)c2ccc3c(c2)CCN3C(=O)C2CC2)C1 (stereo unspecified),-2,-3,94,25,-4
Cc1ccc(NS(=O)(=O)c2ccc(Cl)c(N=Nc3c(O)[nH]c(=O)[nH]c3=O)c2)cc1Cl,11*,-9,88,/,-90
COc1cc(/C=C/CN2CCC(CO)(CC3CCCCO3)CC2)ccc1O (stereo unspecified),0,-19,123,8,14
CC(C)c1ccc(CNC(=O)C2CCCN2S(=O)(=O)c2ccccc2)cc1 (stereo unspecified),-1,-10,96,2,4
CC(CCc1ccccc1)NC(=O)CN1CCN(Cc2ccc(Cl)cc2)C1=O (stereo unspecified),1,-8,103,-6,11
